# This is a sample that favours compounds with a hit; in the whole collection about 10% have one here.
# NIH3T3 tox = Cytotoxic Profiling in NIH 3T3 Cell Line of Diverse Libraries Using Quantitative High-Throughput Screening. NIH 3T3 viability, CellTiter-Glo ATP luminescence, 48-72 h. Potency, µM (top dose mostly 96.7 µM), inactives show top-dose activity change, negative = cytotoxicity, most hits filed as inhibitors. 94,000 tested, 4.3% active; further: nearly all actives have a fitted effect of over 55% in size
#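 Mouse fibroblast NIH 3T3 cells, 400 per well, received compound via pintool and were incubated for 48 or 72 hr prior to CellTiter-Glo ATP luminescence measurement.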
# hNpr1 antagonist = Natriuretic polypeptide receptor (hNpr1) antagonism - Primary qHTS; Atrial natriuretic peptide receptor 1 (Homo sapiens), P16066; HEK293 hNpr1 GloSensor cGMP, ANP-stimulated luminescence; Potency, µM (titrated, usually from 46.3 µM), for inactives: at the highest dose activity change, negative = inhibition, actives largely listed as inhibitors; 76,000 tested, 1.6% active; AID 1347048, 2019; calls by dose curve; further: nearly all actives have a fitted effect of over 60% in size
#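 HEK293 cells stably expressing human Npr1 and cGMP GloSensor pGS-40F, loaded 2 h with 2% GloSensor reagent, given compound 30 min at room temperature. Luminescence read before and 20 min after 0.1 nM hNppA.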
# Luciferase inh = Firefly luciferase inhibition profiling of diverse chemical library using quantitative high-throughput screening; AID 1347043, 2019; Potency, µM (titrated, usually from 115 µM), hits mostly inhibitors; Luciferin 4-monooxygenase (Photinus pyralis), P08659; purified P. pyralis luciferase, luminescence, biochemical; 76,000 tested, 2.5% active; further: nearly all actives have a fitted effect of over 65% in size
#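 Purified 10nM P. pyralis luciferase with 10uM D-luciferin and 10uM ATP in 50mM Tris acetate pH 7.5, 10mM Mg acetate, 0.01% Tween-20, 0.05% BSA. qHTS titration; luminescence read by CCD imager.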
# GPT2 inhibitor = Primary qHTS assay for inhibitors of Glutamate pyruvate transaminase 2 (GPT2); Alanine aminotransferase 2 (Homo sapiens), Q8TD30; Recombinant GPT2, coupled pyruvate oxidase/HRP Amplex Red fluorescence; Potency, µM (highest dose often 57.7 µM), without a hit: at the top dose activity change, negative = inhibition, most hits filed as inhibitors; 100,000 tested, 0.25% active; AID 1671188, 2021; further: nearly all actives have a fitted effect of over 60% in size
# Target sequence (Q8TD30 whole entry, looked up): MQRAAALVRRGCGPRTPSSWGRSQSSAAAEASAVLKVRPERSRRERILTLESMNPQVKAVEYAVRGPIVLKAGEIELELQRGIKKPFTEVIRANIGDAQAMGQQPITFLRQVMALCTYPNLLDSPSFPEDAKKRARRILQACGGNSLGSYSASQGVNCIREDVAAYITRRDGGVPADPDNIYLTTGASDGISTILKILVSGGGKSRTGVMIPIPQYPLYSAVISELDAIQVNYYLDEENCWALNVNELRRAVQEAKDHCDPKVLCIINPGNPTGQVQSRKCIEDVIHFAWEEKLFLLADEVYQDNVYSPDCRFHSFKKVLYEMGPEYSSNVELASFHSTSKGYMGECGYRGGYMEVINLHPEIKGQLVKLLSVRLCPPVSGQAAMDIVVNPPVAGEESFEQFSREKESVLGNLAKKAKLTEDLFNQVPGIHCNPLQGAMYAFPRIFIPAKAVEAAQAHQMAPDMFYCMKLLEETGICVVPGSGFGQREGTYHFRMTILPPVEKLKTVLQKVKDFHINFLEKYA
#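 Fluorescence read-out: pyruvate from GPT2 turnover coupled to pyruvate oxidase, HRP and Amplex Red (0.2mM ThPP, 0.2U/mL PO and HRP, 50uM Amplex final). Substrates 250uM a-KG, 2mM L-alanine; enzyme 10ng/uL; 30 min RT.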
# HEK cytotox = Cytotoxic Profiling in HEK 293 Cell Line of Diverse Libraries Using Quantitative High-Throughput Screening | HEK 293 viability, ATP luminescence (CellTiter-Glo), 48-72 h | Potency, µM (highest dose often 115 µM), for the others: at the top dose activity change, negative = cytotoxicity, hits mostly inhibitors | 94,000 tested, 6.6% active; further: nearly all actives have a fitted effect of over 60% in size
#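 HEK 293 cells at 250 cells/well were exposed to compounds by pintool transfer for 48 or 72 hr at 37 degree Celsius, 5% CO2. Viability was read as ATP-coupled luminescence with CellTiter-Glo after 10 min at room temperature.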
# The depositor's hits bear a star; i = inactive; ? = inconclusive; . = not tested or not shown; [ ] = remark or other dose. Unless noted, the call rests on the fitted dose curve; in most records, active means well fitted curve in the direction sought with a large enough effect; inconclusive means small, poorly fitted or top-dose-only effect, or another doubt; inactive means no such curve, though single readings can be large; an effect the other way counts as inactive or inconclusive. On the % scale 0 is the no-effect control and ±100 the full control effect; potency means the concentration at half of the fitted maximal effect.
SMILES,NIH3T3 tox,hNpr1 antagonist,Luciferase inh,GPT2 inhibitor,HEK cytotox
CNC(=O)c1ccccc1Nc1nc(Nc2ccc(N3CCNCC3)cc2)ncc1Cl,.,.,.,-3%,.
COc1ccc(CN2CCCCCNC(=O)CC2c2ccccc2)cc1Cn1ccnc1 (stereo not given),40µM*,-30%,i,5%,35µM*
COc1cccc(CN2CC(O)CN(C(=O)c3cccc(C(F)(F)F)c3)CC2=O)c1OC (stereo not given),-21%,.,.,.,?
O=C1Cc2c(-c3ccccc3OCc3ccccc3)n[nH]c2CN1Cc1ccccc1,?,-21%[70.6 µM],i,4%[88.5 µM],50µM*
N#Cc1ccc(-c2ccc(NC(=O)Nc3ccc(-c4ccnc5nc[nH]c45)cc3)cc2)cc1,.,.,.,i,.
O=C(NCc1cccs1)c1csc(N2CCN(c3ccc(F)cc3)CC2)n1,?,?,i,i,32µM*
COCc1ccc2c(c1)c(OC(C)(C)C(=O)Nc1cc(C)nn1C)nn2Cc1ccccc1,?,1%,i,1%,?
COc1ccc(NC(=O)N2CCCC(Cn3c(C4CC4)nc4cccnc43)C2)cc1Cl (stereo not given),?,-10%,i,-18%,71µM*
COc1cc(C)ccc1OCc1cc(C(=O)N(C)Cc2ncccc2C)no1,35µM*,3%,i,i,40µM*
COc1ccc(-c2[nH]nc3ncc(C(=O)N4C[C@@H](C)O[C@@H](C)C4)nc23)c(C)c1,?,8%[70.6 µM],i,4%[88.5 µM],?
O=C(NC1CCN(c2ccnc3ccnn23)CC1)c1ccc(Cl)cc1,?,.,.,-9%,45µM*
COc1ccc(Nc2ccnc(N3CCC(NC(=O)Nc4ccccc4)CC3)n2)cc1,?,.,.,-5%,?
O=C(Cn1nc2c(cc1=O)CCCCC2)NCCn1cnc2ccccc2c1=O,2%,5%,i,4%,24%
COc1ccc(-c2noc([C@@H]3Cc4nc[nH]c4CN3C(=O)c3ccc(F)cc3)n2)cc1,?,-10%[70.6 µM],?,-2%[88.5 µM],?
CC(C)(C)CC(=O)N1CCCC(C(=O)Nc2cccc(-c3ccc(F)cc3)c2)C1 (stereo not given),?,-11%,i,?,?
Cc1ccc(C)c(C(=O)N2CCN(C(=O)c3nnn4c3COC(c3ccccc3)C4)CC2)c1 (stereo not given),-15%,-22%,i,-1%,40µM*
O=C(C1CC1)N1CCC2(CC1)CCN(Cc1cccs1)c1ccccc1O2,?,2%,i,i,35µM*
NC(=O)c1cccc(CN2CCC3(CC2)Cc2ccccc2N(C(=O)c2ccc(Cl)cc2)C3)c1,?,.,.,-6%,40µM*
COc1cccc(C(=O)Nc2ccc3ncnc(N4CCCCC4)c3c2)c1,?,-22%,i,i,?
O=C1Nc2ccc(-c3cccc(C(F)(F)F)c3)cc2C(=O)N2CCN(C(=O)c3cccs3)C[C@H]12,45µM*,-22%,i,2%,22µM*
CCCNC(=O)N1CCN2C(=O)c3cc(-c4cccc(C(F)(F)F)c4)ccc3NC(=O)[C@@H]2C1,?,3%,i,1%,?
CCCCCC(=O)N1CCC2(CC1)[C@H](C(=O)OCC)[C@@H](O)C(=O)N2Cc1ccccc1,?,.,.,.,0%
CN1c2cc(C(=O)Nc3cccc(Br)c3)ccc2C(=O)N2CCCCC21 (stereo not given),?,0%,?,4%,35µM*
CN(C)c1cccc(-c2cnc3[nH]cc(CC(=O)NCc4cccnc4)c3c2)c1,?,-10%[70.6 µM],?,i,?
c1cc(-c2nc(-c3ccc(OC4CNC4)cc3)no2)ccn1,?,-3%,?,i,?
SMILES,NIH3T3 tox,hNpr1 antagonist,Luciferase inh,GPT2 inhibitor,HEK cytotox
O=C(Cc1c[nH]c2ncc(-c3ccc(F)cc3)cc12)N1CCOCC1,?,?,56µM*,2%[88.5 µM],?
CCOCCNC(=O)C1CCCN1Cc1ccc(-c2cc(C)cc(C)c2)cc1 (stereo not given),?,.,.,i,35µM*
CC(O)CNc1ccc(-c2nc(CCCc3ccccc3)no2)cn1 (stereo not given),?,1%,45µM*,?,?
COCCn1cnc2ccc(-c3ccc4c(ccn4C)c3)nc2c1=O,45µM*,-7%[70.6 µM],?,-38%[88.5 µM],?
O=C(CCC1CCCC1)NCC(=O)N1CCCCCCNC(=O)CC1c1ccccc1 (stereo not given),1%,0%,i,-13%,1%
CN(Cc1ccc(C#N)cc1)Cc1cccc2cnccc12,?,-23%,i,0%,?
O=C(c1ccc(Cl)nc1)N1CCCC(C(=O)N2CCC(N3Cc4cccn4C3=O)CC2)C1 (stereo not given),i,.,.,-8%,i
CCOc1ccccc1NC(=O)N1CCC(c2cc(-c3cccc(OC)c3)n[nH]2)CC1,35µM*,-23%,i,4%,?
Cc1cnn(-c2cc(N3CCC(n4cc(C5CCCC5)nn4)CC3)ncn2)c1,?,?,i,-6%[11.5 µM],45µM*
COc1ccc(-c2cc3c(=O)n(CCNC(=O)c4ccsc4)ccn3n2)cc1,-20%,-24%,4.5µM*,0%,?
COc1cccc(CNC(=O)c2ccc3nnc(-c4cc(C(F)(F)F)cc(C(F)(F)F)c4)n3c2)c1,?,.,.,-9%,?
Cc1cc(Cn2cc3c4c(cccc42)[C@H](CC(C)C)N[C@H](C(=O)NC2CCC2)C3)no1,?,4%[70.6 µM],i,3%[88.5 µM],79µM*
O=C1CC(c2ccccc2)N(C(=O)C2CC2)CCCN(C(=O)c2ccsc2)CCN1 (stereo not given),-8%,-3%,i,i,2%
Cc1nc(-c2nc3c([nH]2)CCCNC3=O)cc(=O)[nH]1,4%,-5%,i,4%,-21%
CCOc1ccc(NC(=O)Cn2c(C)ccc(NC(=O)Nc3cccc(C)c3)c2=O)cc1,28µM*,0%,?,-9%,40µM*

# High-throughput results: PubChem, National Center for Advancing Translational Sciences (NCATS)
